# Rows were chosen to be rich in hits. Some 4.1% of all compounds tested hit in one or more screens of this group.
# Pyk2 oligo antag: antagonists of human Pyk2 oligomerization; z-score (the deposit names both 25 µM and 10 µM); Q293 cells, Pyk2 FERM NanoBiT luminescence; stronger effect = lower value; Q14289; hit rate 0.83% among 99,000;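 active means Z-score of -3 or lower, scaled per plate to the spread of control and sample wells; inactive means z-score above -3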;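 further: negative z-score means lost luminescence so less FERM oligomerization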
# MRP-1 activ: MRP-1 activation. H69AR cells + doxorubicin, viability rescue, CellTiter-Glo. viability increase, % at 10 µM. hit rate 0.61% among 140,000;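 active means viability gain under doxorubicin at or above a set limit, the compound median plus 3 SD, cut at about 4.7% in these data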;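 further: MRP-1 overexpressing cells given doxorubicin 25 µM after compound pretreatment; 18-22 h compound pretreatment then 72 h with doxorubicin before readout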
# MRP resist rev: MRP-mediated drug resistance reversal; H69AR cells + 2 uM doxorubicin, CellTiter-Glo, 72 h; AID 602; differential viability (reversal), % at 10 µM; hit rate 0.04% among 85,000;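 active means viability drop by adding the cancer drug above about 55%, with treated viability meeting a 40% cutoff, limit read from the data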;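 further: larger differential means the compound sensitizes cells more to doxorubicin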
# CD11b adhes enh: CD11b/CD18-fibrinogen binding enhancement | P05107+P11215 | K562 CD11b/CD18 adhesion to fibrinogen, ATPlite luminescence | activation, % at 10 µM | hit rate 0.07% among 93,000 | AID 1499;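 active means 10 µM primary screen giving 50% or more activity, confirmed by 40% or more on retest at that dose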
# CD11b adhes inh: CD11b/CD18-fibrinogen binding inhibition; K562 CD11b/CD18 adhesion to fibrinogen, ATPlite luminescence; Mn2+ added to activate the integrin; AID 1497; hit rate 0.54% among 93,000; P05107+P11215; inhibition, % at 10 µM;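 active means primary inhibition of 50% or more at 10 µM, then 40% or more on retest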
# Cav3 T inh: blocks human Cav3.2 T-type calcium channel; B-score at 10 µM; hit rate 4% among 100,000; Cav3.2-expressing cells, Fluo-4 calcium fluorescence FDSS; stronger effect = lower value; O95180;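 active means single-dose well whose peak fluorescence ratio is a statistical outlier from its plate by either plate-standardised score or position-corrected B-score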
# Hits are given with their value; 0 = inactive; - = no result given.
SMILES,Pyk2 oligo antag,MRP-1 activ,MRP resist rev,CD11b adhes enh,CD11b adhes inh,Cav3 T inh
N#Cc1cnn(-c2nc(SCc3ccccc3)nc3sc4c(c23)CCCC4)c1N,0,0,0,0,0,-4.99
COc1cccc(NC(=O)Cn2cc(C#N)c3ccccc32)c1,0,0,0,-,-,0
Cc1ccc(C(=O)NC(NC(=O)c2ccc(C)cc2)c2cccc([N+](=O)[O-])c2)cc1,-,0,-,0,0,-
Cc1cccc(NC(=O)c2cc([N+](=O)[O-])ccc2NC2CCCCC2)c1,-,0,-,-,-,-
N#CCCN1CCN(C2=NC(=O)C(=C3CCCCC3)S2)CC1,0,0,0,0,0,0
Cc1ccc(S(=O)(=O)C(C#N)c2nc3ccccc3nc2N2CC(C)OC(C)C2)cc1C (stereo unspecified),0,0,0,0,89.6,-4.21
CCOc1ccc(NC(=O)CC2C(=O)N(C)C(=S)N2CCCc2ccccc2)cc1 (stereo unspecified),-,0,-,-,-,-
C[N+]1=C(/C=C/Nc2ccccc2Cl)C(C)(C)c2ccccc21,-,0,-,-,-,-
Cc1ccc(C(C)C)c(OCc2nc(-c3nonc3N)no2)c1,-,6.4,0,0,0,0
COc1ccc(NC(=O)C2CCCN(c3c4c(nc5ncnn35)CCC4)C2)cc1OC (stereo unspecified),0,0,0,0,0,3.32
CCOC(=O)c1c(C)[nH]c(C(=O)C(C)OC(=O)c2cccc(OCc3c(C)noc3C)c2)c1C (stereo unspecified),0,0,0,-,-,-4.72
O=C(Cc1ccc(S(=O)(=O)N2CCOCC2)s1)Nc1ccc2c(c1)CCC2,0,0,0,0,0,-6.14
Clc1ccc(COc2ccccn2)c(Cl)c1,0,0,0,0,0,0
CCc1cc(C(=O)COc2ccccc2F)c(O)cc1O,0,0,0,0,84,-9
CCCCN1C(=O)Cc2c1nc(N)c1c(N)nc(N(CCC)CCC)c(C#N)c21,-3.64,0,-,0,0,-
Cc1ccc(C(=O)NNC(=O)c2ccc(SCC3CCCO3)c([N+](=O)[O-])c2)cc1 (stereo unspecified),0,8.2,0,0,0,0
Cc1cc(=O)n2[nH]c(N)c(N=Nc3ccccc3)c2n1,-,0,-,-,-,-
Cc1cc(O)c(C(C)C)cc1NC(=O)c1ccc(Cl)cc1,0,0,-,0,0,-6.28
O=S(=O)(c1ccc(F)cc1)c1nc(-c2ccccc2F)oc1N1CCCCC1,0,0,0,0,0,0
Cc1cc(NC(=O)CSc2nnc(-c3ccc(Br)o3)n2Cc2ccccc2)no1,0,0,0,0,0,-5
CN1C(=O)C2(c3ccccc31)N(C)CC(c1ccccn1)C21SC(=S)N(Cc2ccco2)C1=O (stereo unspecified),0,0,0,0,0,-4.7
CC(C)(Oc1ccc(Cl)cc1)C(=O)N1CCN(c2ccccn2)CC1,0,0,-,-,-,-4.49
COc1cc(CNC(=O)c2cccc(COc3ccc(Cl)cc3)c2)cc(OC)c1,-,4.8,-,0,0,-
CC(=O)C1=C(C)NC(SCC(=O)c2ccc(C)cc2)=C(C#N)C1c1ccco1 (stereo unspecified),-,0,0,-,-,-5
Cc1ccc(S(=O)(=O)N2CCC(C(=O)Nc3nnc(C4CCCC4)s3)CC2)cc1,0,0,0,0,0,0
SMILES,Pyk2 oligo antag,MRP-1 activ,MRP resist rev,CD11b adhes enh,CD11b adhes inh,Cav3 T inh
CCC(C(=O)Nc1cccc(C(F)(F)F)c1)c1ccccc1 (stereo unspecified),0,0,-,-,-,-6.8
Fc1ccc(Cn2cnc3ccccc32)cc1,0,0,0,0,0,0
Cc1cc(NC(=O)CCC(=O)N(Cc2ccco2)C(C(=O)NC2CCCC2)c2ccccc2C)no1 (stereo unspecified),0,0,0,-,-,-7.4
Cc1nc2ccccc2c(=O)n1NC(=O)c1c(O)c2c(n(CC(C)C)c1=O)CCCC2,0,0,0,-,-,-10.7
O=C(COC(=O)COc1ccccc1[N+](=O)[O-])Nc1ccc(S(=O)(=O)N2CCCCC2)cc1,0,0,-,0,50,0
CCc1cccc(NC(=O)CSC2=NS(=O)(=O)c3ccccc32)c1,-,0,0,0,0,-5.4
Cc1ccc([N+](=O)[O-])cc1NC(=O)CN(C(=O)c1ccc(Cl)cc1)C1CCCCC1,0,0,-,-,-,-9.4
c1ccc2c(c1)Nc1nccnc1S2,-,5.1,-,-,-,-
O=C1C2C(C(=O)N1CCc1ccccc1)C1C=CC2C12CC2 (stereo unspecified),0,0,0,0,0,0
CC1CC(C)CN(C(=O)CSCC(=O)Nc2nc(-c3cccs3)cs2)C1 (stereo unspecified),-,0,0,0,0,-
COC(=O)c1[nH]c(C)c(/C(O)=C2\C(=O)C(=O)N(CCN(C)C)C2c2ccccc2OC)c1C (stereo unspecified),0,0,0,-,-,0
COc1c(C)cc(Br)cc1C(=O)NCc1cccnc1,0,0,0,-,-,0
COc1cccc(-c2csc(N3CCN(C(=O)NC45CC6CC(CC(C6)C4)C5)CC3)n2)c1,0,0,0,-,-,-3.31
Cc1ccccc1-c1cc(C(=O)Nc2sc(C(=O)OC(C)C)c(C)c2C#N)c2ccccc2n1,-3.9,0,-,0,94.7,0
O=C(NCc1ccco1)c1ccccc1NS(=O)(=O)c1ccc(Cl)s1,0,0,0,0,98,-7.4
CCN(CC)S(=O)(=O)c1ccc(NC(=O)c2ccccn2)cc1,0,0,0,0,0,0
CCc1ccc(N2C(=O)/C(=C/c3cccs3)N(CC(=O)OC)C2=S)cc1,0,0,-,-,-,0
Cc1ccc(OCCn2cnc3c(N)ncnc32)cc1,0,0,0,0,0,0
Cc1cc(NC(=O)CCC(=O)N(Cc2cccs2)C(C(=O)NC2CCCC2)c2ccncc2)no1 (stereo unspecified),0,0,0,0,0,0
O=C(O/N=C1/CCSc2ccccc21)c1ccc(F)cc1,0,0,-,-,-,-4.7
CC1CCN(CC(O)COc2cccc(F)c2)CC1 (stereo unspecified),-,0,0,0,87,0
O=C(Cc1cccs1)N(Cc1cccs1)C1(C(=O)NC2CCCCC2)CCCCC1,-4.52,0,0,0,0,-5.52
CCOc1cc(CNCCSc2nnnn2C)cc(Br)c1OCc1ccccc1F,0,0,-,-,-,0
CCOC(=O)CNC(c1ccccc1)c1cc(Br)ccc1NC(=O)OCC (stereo unspecified),0,0,-,-,-,-5.9
Cc1nnc(SCc2cc(=O)[nH]c(Nc3nc(C)c4ccccc4n3)n2)s1,-,-,0,-,-,-
SMILES,Pyk2 oligo antag,MRP-1 activ,MRP resist rev,CD11b adhes enh,CD11b adhes inh,Cav3 T inh
O=C(NCC(c1cccs1)N1CCOCC1)c1ccccc1NS(=O)(=O)c1ccc(Cl)cc1 (stereo unspecified),-,0,-,0,79,-
O=C(CSc1nnc2scc(-c3ccccc3)n12)NCc1ccc2c(c1)OCO2,0,0,0,0,0,0
NC(=O)CCn1nc(-c2ccccc2)c2ccccc2c1=O,0,0,0,0,0,0
Cc1cc(/C=N/NC(=O)Cn2c3ccccc3c(=O)c3ccccc32)c(C)n1-c1ccccc1,-,0,-,-,-,-
CN1CCN(S(=O)(=O)c2ccc(NC(=O)C(C)(C)C)cc2)CC1,0,0,-,0,0,-5.7
N#Cc1nc(COc2ccccc2)oc1N1CCOCC1,0,0,0,0,0,0
CCOC(=O)N1CCC(n2c(SCC(=O)OCc3ccccc3)nc3ccsc3c2=O)CC1,0,0,0,0,0,-4
